From PubChem BioAssay (NCATS) come the findings set out here.

Assay [1] has as its target Thioredoxin reductase 1, cytoplasmic (Rattus norvegicus) (UniProt O89049). The assay is described as follows: qHTS Assay for Substrates of Mammalian Selenoprotein Thioredoxin Reductase 1 (TrxR1) (AID 488772).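 Further: NADPH fluorescence in the first read after selenite addition and not the 8 min delta; series mostly up to about 57 µM; 0% is about no effect; a drop in NADPH fluorescence below the no-compound background marks a TrxR1 substrate.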 In short, it runs like this: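 Quantitative HTS in Tris-HCl buffer at pH 7.5 with EDTA and Tween-20, using rat TrxR1, 400 uM NADPH and 400 uM selenite (final). A fall in initial NADPH fluorescence relative to background marked substrate behaviour.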
(In qHTS, concentration-response curves come from the screen itself.)

For assay [2] the target is unchanged. The assay is described as follows: qHTS Assay for Inhibitors of Mammalian Selenoprotein Thioredoxin Reductase 1 (TrxR1) (AID 488773). Further: nearly all actives have a fitted effect of over 40% in size. Further: potency means the concentration at half of the fitted maximal effect. The settings on record: Potency: inhibition. In short, it runs like this: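 Steps: enzyme (90 nM) plus NADPH (400 uM final), 5 min at ~22 deg C; compound added, 15 min; selenite (400 uM final) added; fluorescence followed for 8 min. Concentration-response curves derived from the normalized delta values.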

The target of assay [3] is Flap endonuclease 1 (Homo sapiens) (UniProt P39748). The assay is described as follows: qHTS Validation Assay for the Inhibitors of Human Flap endonuclease 1 (FEN1) (AID 488816). Further: on the % scale 0 is the no-effect control and ±100 the full control effect. Summed up: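 Readings taken at 0 and 15 min after starting the reaction with 50 nM (final) substrate supplied the signal. Compounds had first sat with 10 nM FEN1 reagent for 15 min at room temperature. Values come from Hill-equation concentration-response fits.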

The target in assay [4] is M-phase phosphoprotein 8 (Homo sapiens) (UniProt Q99549). In words: qHTS Validation Assay for Inhibitors for MPP8 Chromodomain Interactions with Methylated Histone Tails (AID 488949). Further: nearly all actives have a fitted effect of over 55% in size. Further: potency means the concentration at half of the fitted maximal effect. In short, it runs like this: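 AlphaScreen proximity signal from streptavidin donor and Ni-chelate acceptor beads (10 ug/mL each) reported binding of MPP8 to trimethyl-K9 H3(1-18) peptide, both at 50 nM. The complex formed 30 min before a 30 min compound exposure at room temperature, in PBS pH 7.4.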

In assay [5] the target is Chromobox protein homolog 1 (Homo sapiens) (UniProt P83916). In words: qHTS Validation Assay for Inhibitors of HP1-beta Chromodomain Interactions with Methylated Histone Tails (AID 488953). Further: nearly all actives have a fitted effect of over 50% in size. Further: potency means the concentration at half of the fitted maximal effect. In short, it runs like this:
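HP1-beta (50 nM) was preincubated 30 min at room temperature with biotinylated H3(1-18)K9me3 peptide (50 nM) in PBS pH 7.4, 0.01% Tween-20, then with compounds 30 min. AlphaScreen signal was read after streptavidin donor/nickel chelate acceptor beads (10 ug/mL final).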

Assay [6] concerns the target Methanococcus maripaludis chaperonin (MmCpn) (UniProt Q6LX38). The assay is described as follows: High-Throughput Screening for Modulators of Cytosolic Chaperonin Activity: MmCpn Primary Screen (AID 488978).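 Further: 50 nM MmCpn enzyme hydrolysing 30 µM ATP at 37 °C; 0% is about no effect.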 Summed up:
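ATPase activity of 50 nM MmCpn was assayed with 30 uM ATP, 10 minutes at 37C, after a 5 min compound preincubation at room temperature. ADP production was read as HTRF emission at 590 and 665 nm.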

Assay [7] deals with Thyrotropin receptor (Homo sapiens) (UniProt P16473). In words: qHTS Assay for Antagonists of the Thyroid Stimulating Hormone Receptor (AID 488980). Further: series mostly up to about 58 µM; 0% is about no effect. In short, it runs like this:
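Inhibition of cAMP raised by EC80 TSH (4 nM final) was read by HTRF, with lysate cAMP competing against cAMP-d2 for cryptate antibody after 30 min at room temperature. The cells were transfected HEK293 held in phosphodiesterase inhibitor RO 20-1724 at 70 uM.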

Assay [8] deals with Thyrotropin-releasing hormone receptor (Homo sapiens) (UniProt P34981). In words: qHTS for Small Molecule Agonists and Allosteric Enhancers of Human TRH Receptor: Validation Screen for Agonists (AID 493127;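 active means calcium activation more than 3 SD above the typical response in the agonist read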;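 further: intracellular calcium rise by fluo-8 fluorescence before TRH EC20 addition; 0% is about no effect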). To be noted: TRH receptor agonist cell assay; at 2 µM; stronger effect = higher value. Summed up:
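TRHR-expressing cells were plated overnight in serum-containing medium, then loaded with fluo-8 calcium dye at room temperature for 30 min–1.5 h. After a 10 s baseline, compound was pin-transferred and calcium fluorescence (ex 480/em 530) read kinetically for agonist response.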

Assay [9] can be described thus: qHTS for Inhibitors of Cell Surface uPA Generation: Validation Assay (AID 493164).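 Further: RAW 264.7 macrophage cells exposed to compound for 18 h; 0% is about no effect.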 In short, it runs like this:
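RAW 264.7, 4000 cells/well, o/n plating; cpd 7-pt 1:5 dilution 2.45 nM–38.3 uM final; 18 h, 37 C/5% CO2; ATP-Lite, 5 s luminescence exposure.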

Assay [10] addresses Galactokinase (Homo sapiens) (UniProt P51570). The assay is described as follows: qHTS Validation Assay for Inhibitors of Human Galactokinase (GALK) (AID 493189). Further: 0% is about no effect. Summed up:
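Inhibition was measured as remaining ATP, detected by luciferase luminescence after a 1 h room-temperature reaction. Final conditions: 5 nM GALK, 100 uM galactose, 35 uM ATP, pH 8.0 HEPES buffer.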

The nature of assay [11]: Validation screen for small molecules that induce DNA re-replication in SW480 colon adenocarcinoma cells (AID 504364). Further: 0% is about no effect. Summed up:
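SW480 cells seeded at 250 per well were exposed to compound or DMSO for 48 hr at 37 C, 5% CO2, then stained with Hoechst for 40 min. DNA content per nucleus was imaged (405 nm ex, 500-530 nm em).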

For assay [12], the target named is D(1A) dopamine receptor (Homo sapiens) (UniProt P21728). The assay is described as follows: HTS Assay for Allosteric Agonists of the Human D1 Dopamine Receptor: Primary Screen for Agonists (AID 488981). Further: 0% is about no effect. Summed up:
(§1)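 Calcium flux in an inducible, force-coupled HEK293 Trex D1 line (overnight at 30 C): agonist mode is the 180 s kinetic read after compound; potentiator mode is the following 180 s read after dopamine at EC20.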

Assay [13] shares this target. In words: HTS Assay for Allosteric Agonists of the Human D1 Dopamine Receptor: Primary Screen for Antagonists (AID 488983).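 Further: calcium flux response to an EC80 dopamine challenge measured with no-wash dye; nearly all actives have a fitted effect of over 65% in size.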 Further: potency means the concentration at half of the fitted maximal effect. In short, it runs like this:
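Tetracycline-induced HEK293 T-REx cells expressing force-coupled D1 were plated overnight at 30 C, dye-loaded for calcium, and read kinetically. Compounds were pinned in, then an EC80 dopamine challenge followed after 180 s to reveal antagonism.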

Assay [14] can be described thus: Validation screen for small molecules that induce genotoxicity in human embryonic kidney (HEK293T) cells expressing luciferase-tagged ELG1 (AID 493106). Further: 0% is about no effect. Summed up: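 HEK293T cells expressing luciferase-tagged ELG1 were exposed to compound or DMSO vehicle for 16 hr at 37 °C, 5% CO2. Genotoxic stress raises ELG1 levels, so increased luciferase signal after ONE-Glo addition and 30 min at room temperature marks hits.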

Assay [15] concerns the target Transient receptor potential cation channel subfamily V member 1 (Homo sapiens) (UniProt Q8NER1). The assay is described as follows: HTS Assay for Compounds that Act as Enhancers of the Vanilloid Receptor 1 (AID 488979). Further: 0% is about no effect. Summed up:
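Calcium influx kinetics via Fluo-8 (480/520 nm) in TRPV1-expressing cells, 2000/well cultured overnight at 35.5C. Compound-alone read 3 min (agonist phase), followed by EC20 capsaicin challenge for 2 min (enhancer phase).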

Assay [16] has as its target D(1A) dopamine receptor (Homo sapiens) (UniProt P21728). In words: HTS Assay for Allosteric Agonists of the Human D1 Dopamine Receptor: Primary Screen for Potentiators (AID 488982). Further: 0% is about no effect. In short, it runs like this:
as §1

In assay [17] the target is ATPase family AAA domain-containing protein 5 (Homo sapiens) (UniProt Q96QE3). The assay is described as follows: Validation screen for small molecules that inhibit ELG1-dependent DNA repair in human embryonic kidney (HEK293T) cells expressing luciferase-tagged ELG1 (AID 493107). Further: nearly all actives have a fitted effect of over 70% in size. Further: potency means the concentration at half of the fitted maximal effect. In short, it runs like this: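 HEK293T cells expressing luciferase-tagged ELG1 were co-treated with 5-fluorouridine and compound or DMSO for 16 hr at 37 °C, 5% CO2. Luciferase activity was then read with ONE-Glo after 30 min at room temperature; suppressed signal indicates blocked ELG1 function.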

Assay [18] is described as follows: Nrf2 qHTS screen for inhibitors: Validation (AID 493153; active means well fitted inhibition curve with a large enough effect in the main read-out, with a control signal flat, not every such curve was filed as active). To be noted: Potency: luciferase luminescence; viability change: measured here: cytotoxicity max response. In short, it runs like this: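 A549 cells carrying an ARE-driven firefly luciferase reporter, in 5% FBS OPTI-MEM, were treated with compounds in concentration-response for 18-24 h at 37°C. Viability was read by CellTiter-Fluor fluorescence, then Nrf2 activity by luciferase luminescence.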

Assay [19] has as its target ATP-dependent 6-phosphofructokinase (Trypanosoma brucei brucei) (UniProt O15648). The assay is described as follows: qHTS Assay to Find Inhibitors of T. brucei phosphofructokinase: hit validation (AID 492961).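 Further: luminescence reports ADP formed as PFK phosphorylates fructose-6-phosphate with ATP; series mostly up to about 51 µM; on the % scale 0 is the no-effect control and ±100 the full control effect.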 Summed up:
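In this biochemical qHTS validation, titrated compounds were tested against 1.25 nM PFK with 0.1 mM ATP and 0.5 mM F6P. Percent activity came from controls lacking or containing enzyme.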

Results filed as inconclusive are left out. A structure can be active in one record and inactive in another. Activity calls are given as the source filed them. Unless noted, the call rests on the fitted dose curve; in most records, active means well fitted curve in the direction sought with a large enough effect; inconclusive means small, poorly fitted or top-dose-only effect, or another doubt; inactive means no such curve, though single readings can be large; an effect the other way counts as inactive or inconclusive.

Sequence of Thyrotropin receptor (Homo sapiens) (P16473 whole entry, looked up): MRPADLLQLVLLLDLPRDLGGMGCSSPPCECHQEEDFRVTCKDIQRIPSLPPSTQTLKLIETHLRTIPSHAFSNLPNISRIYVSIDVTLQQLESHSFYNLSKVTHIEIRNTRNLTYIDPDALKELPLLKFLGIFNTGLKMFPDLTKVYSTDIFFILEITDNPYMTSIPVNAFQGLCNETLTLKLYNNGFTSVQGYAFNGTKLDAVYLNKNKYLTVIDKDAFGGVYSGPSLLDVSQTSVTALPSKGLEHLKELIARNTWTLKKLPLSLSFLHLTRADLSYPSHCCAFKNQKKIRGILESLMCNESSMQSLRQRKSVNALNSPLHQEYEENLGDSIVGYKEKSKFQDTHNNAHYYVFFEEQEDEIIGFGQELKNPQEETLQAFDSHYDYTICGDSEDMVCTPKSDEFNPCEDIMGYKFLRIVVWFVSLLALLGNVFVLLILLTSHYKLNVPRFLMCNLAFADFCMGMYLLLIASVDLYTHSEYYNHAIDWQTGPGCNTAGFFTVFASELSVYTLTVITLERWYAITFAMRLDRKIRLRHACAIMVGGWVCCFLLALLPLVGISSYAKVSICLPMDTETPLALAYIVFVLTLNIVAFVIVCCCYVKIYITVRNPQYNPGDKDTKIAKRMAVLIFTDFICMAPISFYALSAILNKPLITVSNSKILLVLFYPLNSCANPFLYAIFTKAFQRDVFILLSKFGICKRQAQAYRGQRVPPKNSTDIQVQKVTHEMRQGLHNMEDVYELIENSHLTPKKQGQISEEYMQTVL
Sequence of Chromobox protein homolog 1 (Homo sapiens) (P83916 whole entry, looked up): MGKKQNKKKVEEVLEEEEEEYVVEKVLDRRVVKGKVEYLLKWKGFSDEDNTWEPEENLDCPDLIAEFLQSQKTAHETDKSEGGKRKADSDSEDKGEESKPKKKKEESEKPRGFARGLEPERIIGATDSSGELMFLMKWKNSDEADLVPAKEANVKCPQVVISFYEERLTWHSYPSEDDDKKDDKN
Sequence of ATPase family AAA domain-containing protein 5 (Homo sapiens) (Q96QE3 whole entry, looked up, the tested form may be a part): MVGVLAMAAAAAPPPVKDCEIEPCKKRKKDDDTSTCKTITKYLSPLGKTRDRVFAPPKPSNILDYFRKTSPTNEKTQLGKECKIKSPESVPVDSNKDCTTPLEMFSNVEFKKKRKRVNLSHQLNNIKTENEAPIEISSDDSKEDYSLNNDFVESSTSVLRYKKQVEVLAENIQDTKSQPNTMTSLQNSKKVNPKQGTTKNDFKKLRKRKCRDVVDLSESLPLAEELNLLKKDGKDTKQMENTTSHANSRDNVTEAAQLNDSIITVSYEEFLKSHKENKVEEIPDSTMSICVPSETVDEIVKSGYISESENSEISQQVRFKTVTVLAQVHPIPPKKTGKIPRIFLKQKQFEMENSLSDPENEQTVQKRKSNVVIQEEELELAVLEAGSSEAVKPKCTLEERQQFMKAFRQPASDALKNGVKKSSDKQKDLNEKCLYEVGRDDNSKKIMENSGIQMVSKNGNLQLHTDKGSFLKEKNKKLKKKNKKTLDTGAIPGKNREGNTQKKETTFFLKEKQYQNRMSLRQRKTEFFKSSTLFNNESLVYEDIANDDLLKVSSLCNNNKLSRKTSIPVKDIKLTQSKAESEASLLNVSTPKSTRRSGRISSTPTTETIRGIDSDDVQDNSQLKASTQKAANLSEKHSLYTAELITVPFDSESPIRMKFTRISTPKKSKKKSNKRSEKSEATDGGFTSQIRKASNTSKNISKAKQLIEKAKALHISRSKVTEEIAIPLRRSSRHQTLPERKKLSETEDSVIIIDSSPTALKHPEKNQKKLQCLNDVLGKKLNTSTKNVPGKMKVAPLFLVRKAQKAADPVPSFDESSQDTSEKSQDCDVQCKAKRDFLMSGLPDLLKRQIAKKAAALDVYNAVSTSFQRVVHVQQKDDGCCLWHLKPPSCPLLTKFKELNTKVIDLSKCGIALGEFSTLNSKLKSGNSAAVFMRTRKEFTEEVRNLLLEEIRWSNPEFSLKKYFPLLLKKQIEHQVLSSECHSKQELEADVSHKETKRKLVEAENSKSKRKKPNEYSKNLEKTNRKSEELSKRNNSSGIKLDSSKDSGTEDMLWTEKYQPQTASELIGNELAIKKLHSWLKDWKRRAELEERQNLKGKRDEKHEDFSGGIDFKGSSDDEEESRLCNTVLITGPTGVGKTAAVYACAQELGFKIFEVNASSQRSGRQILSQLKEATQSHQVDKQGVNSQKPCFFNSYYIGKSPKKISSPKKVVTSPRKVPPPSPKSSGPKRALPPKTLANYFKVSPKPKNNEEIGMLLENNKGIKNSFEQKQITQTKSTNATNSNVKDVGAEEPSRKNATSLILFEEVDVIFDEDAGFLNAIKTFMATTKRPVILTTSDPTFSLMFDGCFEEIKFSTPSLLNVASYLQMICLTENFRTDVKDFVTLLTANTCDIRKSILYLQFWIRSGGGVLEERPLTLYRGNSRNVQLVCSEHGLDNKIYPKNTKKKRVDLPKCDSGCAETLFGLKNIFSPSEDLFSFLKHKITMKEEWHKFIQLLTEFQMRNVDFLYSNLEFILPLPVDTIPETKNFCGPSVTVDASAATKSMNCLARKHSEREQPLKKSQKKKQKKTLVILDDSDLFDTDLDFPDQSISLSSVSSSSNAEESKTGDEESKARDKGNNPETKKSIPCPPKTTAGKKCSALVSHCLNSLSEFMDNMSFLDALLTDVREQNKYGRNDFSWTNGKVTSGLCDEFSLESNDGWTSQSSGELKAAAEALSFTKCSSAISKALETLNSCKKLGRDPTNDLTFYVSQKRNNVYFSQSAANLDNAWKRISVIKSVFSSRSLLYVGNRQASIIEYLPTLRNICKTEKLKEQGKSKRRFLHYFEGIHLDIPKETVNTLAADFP
Sequence of M-phase phosphoprotein 8 (Homo sapiens) (Q99549 whole entry, looked up): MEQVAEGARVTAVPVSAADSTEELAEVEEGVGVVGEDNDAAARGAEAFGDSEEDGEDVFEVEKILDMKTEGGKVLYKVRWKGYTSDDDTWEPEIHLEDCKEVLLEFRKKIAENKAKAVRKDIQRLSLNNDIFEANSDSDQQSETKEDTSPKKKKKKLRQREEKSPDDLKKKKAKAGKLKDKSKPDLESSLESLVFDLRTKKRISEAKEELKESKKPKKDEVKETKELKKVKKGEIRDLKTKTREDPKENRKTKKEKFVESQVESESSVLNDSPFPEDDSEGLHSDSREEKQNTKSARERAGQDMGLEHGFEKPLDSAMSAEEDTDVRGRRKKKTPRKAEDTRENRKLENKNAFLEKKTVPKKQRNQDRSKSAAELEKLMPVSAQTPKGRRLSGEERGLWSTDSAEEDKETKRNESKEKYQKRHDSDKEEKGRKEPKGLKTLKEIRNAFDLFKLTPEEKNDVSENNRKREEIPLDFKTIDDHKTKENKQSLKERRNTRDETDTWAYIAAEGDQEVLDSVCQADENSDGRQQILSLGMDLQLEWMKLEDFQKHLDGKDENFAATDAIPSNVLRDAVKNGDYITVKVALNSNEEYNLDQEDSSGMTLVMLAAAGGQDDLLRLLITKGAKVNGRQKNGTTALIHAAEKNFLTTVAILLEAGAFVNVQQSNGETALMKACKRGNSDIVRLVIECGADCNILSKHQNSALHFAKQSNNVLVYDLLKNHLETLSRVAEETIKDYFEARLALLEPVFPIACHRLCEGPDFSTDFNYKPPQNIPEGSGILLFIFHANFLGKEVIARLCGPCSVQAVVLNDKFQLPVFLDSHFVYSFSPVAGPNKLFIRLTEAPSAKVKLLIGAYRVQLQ
Sequence of Flap endonuclease 1 (Homo sapiens) (P39748 whole entry, looked up): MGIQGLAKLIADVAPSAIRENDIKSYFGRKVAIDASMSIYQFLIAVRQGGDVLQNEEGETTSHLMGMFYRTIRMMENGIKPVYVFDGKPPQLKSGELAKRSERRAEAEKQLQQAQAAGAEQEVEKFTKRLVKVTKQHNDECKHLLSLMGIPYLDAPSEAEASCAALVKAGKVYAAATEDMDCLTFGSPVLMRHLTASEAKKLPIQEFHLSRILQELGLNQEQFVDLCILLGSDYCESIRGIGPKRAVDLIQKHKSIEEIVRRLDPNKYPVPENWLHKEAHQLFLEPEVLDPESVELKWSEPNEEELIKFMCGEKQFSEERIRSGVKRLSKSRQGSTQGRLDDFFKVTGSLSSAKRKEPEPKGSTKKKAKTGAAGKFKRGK
Sequence of Thyrotropin-releasing hormone receptor (Homo sapiens) (P34981 whole entry, looked up): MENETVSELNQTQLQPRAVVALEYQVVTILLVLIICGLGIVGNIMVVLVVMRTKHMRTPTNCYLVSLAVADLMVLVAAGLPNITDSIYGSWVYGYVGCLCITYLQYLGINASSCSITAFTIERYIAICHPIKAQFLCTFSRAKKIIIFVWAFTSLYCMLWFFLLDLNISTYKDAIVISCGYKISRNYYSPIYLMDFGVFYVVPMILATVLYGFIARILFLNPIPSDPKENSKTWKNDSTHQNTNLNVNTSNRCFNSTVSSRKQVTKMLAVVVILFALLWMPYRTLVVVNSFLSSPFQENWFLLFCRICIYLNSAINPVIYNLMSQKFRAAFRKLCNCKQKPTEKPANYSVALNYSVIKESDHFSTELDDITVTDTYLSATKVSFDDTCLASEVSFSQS
Sequence of D(1A) dopamine receptor (Homo sapiens) (P21728 whole entry, looked up): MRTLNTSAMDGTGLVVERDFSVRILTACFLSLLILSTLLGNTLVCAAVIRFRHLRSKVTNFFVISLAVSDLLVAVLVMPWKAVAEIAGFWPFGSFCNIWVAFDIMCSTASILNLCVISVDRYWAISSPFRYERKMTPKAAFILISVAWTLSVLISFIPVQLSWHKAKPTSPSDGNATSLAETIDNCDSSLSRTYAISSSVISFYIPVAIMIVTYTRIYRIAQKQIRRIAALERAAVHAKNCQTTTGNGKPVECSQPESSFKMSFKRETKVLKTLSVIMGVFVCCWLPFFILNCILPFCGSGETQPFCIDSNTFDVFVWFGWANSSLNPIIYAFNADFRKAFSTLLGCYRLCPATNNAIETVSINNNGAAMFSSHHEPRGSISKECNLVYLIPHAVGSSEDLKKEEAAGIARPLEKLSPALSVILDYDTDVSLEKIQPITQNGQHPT

Turning to `CC(C)(C)c1ccc(S(=O)(=O)/C=C/C#N)cc1`, the Potency result in assay [1], in assay [3], in assay [10] and in assay [11] was “inactive” each time. The Potency in [2] is 377 nM (active); in [4], 20 µM (active) and inactive; in [5], 44700 nM (active). For the same compound, the call in assay [6], in assay [7] and in assay [9] was inactive. For the same compound, the activation in assay [8] was 7.44% (inactive).
On to `CSc1ccccc1N1CCN(CCCCCC(=O)NC2CCCc3ccccc32)CC1` (configuration not stated), for which the Potency result in assay [1], in [2], in assay [3], in assay [4], in assay [12] and in [14] was “inactive” each time. The Potency in [5] is 50100 nM (active); in assay [13], 2000 nM (active). For the same compound, in [6], the call was inactive.
As for `OCC1O[C@H](O)C(Cl)C(O)C1O` (some centres not stated), the Potency entry in assay [1], in assay [2], in assay [3], in [4], in assay [5] and in assay [12] was “inactive” throughout. Further, the Potency result in assay [16], in assay [13], in assay [14], in assay [17], in assay [10] and in assay [11] was “inactive” each time. The outcome in assay [6], in assay [15] and in [7] was inactive. In assay [8], the activation was 0.688% (inactive).
As to `CN(C)CCC(c1ccc(Cl)cc1)c1ccccn1` (configuration not stated), the Potency entry in [1], in assay [2], in assay [3], in assay [4], in assay [5] and in assay [12] was “inactive” each time. Moreover, the Potency entry in [16], in [13], in [14], in assay [17], in [18] and in assay [11] was “inactive” in each case. Besides, the call in assay [6], in [15], in assay [7] and in assay [9] was inactive. In addition, the activation in [8] was 1.12% (inactive). Besides, in assay [18], the viability change was 7.36%.
`N=c1ccn2c(n1)O[C@H]1[C@H](O)[C@@H](CO)O[C@H]12`: the Potency entry in assay [1], in [2], in assay [3], in assay [4], in assay [5] and in [12] was “inactive” in each case. The Potency entry in assay [16], in assay [13], in assay [14] and in assay [17] was “inactive” throughout. For the same compound, the outcome in assay [6], in [19] and in [9] was inactive.
In the case of `CC(COc1ccc(/C=C/c2ccccc2)cc1)[N+](C)(C)C` (configuration not stated), the Potency entry in [1], in assay [2], in assay [3], in assay [4], in [5] and in assay [12] was “inactive” throughout. Also, the Potency entry in assay [16], in assay [13], in assay [14], in assay [17], in assay [10] and in assay [11] was “inactive” throughout. Moreover, the result in assay [15], in assay [7] and in assay [9] was inactive. In addition, the activation in assay [8] was 0.125% (inactive).
Turning to `c1ccc(-c2ccccn2)nc1`, the Potency result in assay [1], in [2], in assay [3], in assay [4], in assay [5] and in assay [12] was “inactive” throughout. In addition, the Potency entry in assay [16], in assay [13], in [14], in assay [17], in assay [18] and in assay [11] was “inactive” in each case. The result in [6], in [15], in assay [7] and in assay [9] was inactive. Further, the activation in assay [8] is 0% (inactive). Besides, in assay [18], the viability change is -0.658%.
`O=[N+]([O-])c1ccc(CSc2ncnc3c2ncn3[C@@H]2O[C@H](CO)[C@@H](O)[C@H]2O)cc1`: the Potency result in [1], in [2], in [3], in assay [4], in [5] and in [12] was “inactive” in each case. The Potency result in assay [13] and in assay [14] was “inactive” each time. The outcome in assay [6] and in [9] was inactive. Further, the Potency in assay [17] is 20.6 nM (active).
